In ChEMBL document CHEMBL1961873, “Compounds: GSK PKIS; Assays: Nanosyn kinase panel” (2012):

Assays:
[1] = biological target: Dual specificity protein kinase CLK3 (Homo sapiens) (UniProt P49761); details: at 1 µM;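 also: each value is the mean inhibition of CLK3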
[2] = biological target: Dual specificity tyrosine-phosphorylation-regulated kinase 1A (Homo sapiens) (UniProt Q13627); details: at 0.1 µM
[3] = biological target: Dual specificity tyrosine-phosphorylation-regulated kinase 1A (Homo sapiens) (UniProt Q13627); details: at 1 µM
[4] = biological target: Dual specificity tyrosine-phosphorylation-regulated kinase 1B (Homo sapiens) (UniProt Q9Y463); details: at 0.1 µM
[5] = biological target: Dual specificity tyrosine-phosphorylation-regulated kinase 1B (Homo sapiens) (UniProt Q9Y463); details: at 1 µM
[6] = biological target: T1, Dual specificity tyrosine-phosphorylation-regulated kinase 2 (Homo sapiens) (UniProt Q92630); details: at 0.1 µM
T1 sequence (whole entry): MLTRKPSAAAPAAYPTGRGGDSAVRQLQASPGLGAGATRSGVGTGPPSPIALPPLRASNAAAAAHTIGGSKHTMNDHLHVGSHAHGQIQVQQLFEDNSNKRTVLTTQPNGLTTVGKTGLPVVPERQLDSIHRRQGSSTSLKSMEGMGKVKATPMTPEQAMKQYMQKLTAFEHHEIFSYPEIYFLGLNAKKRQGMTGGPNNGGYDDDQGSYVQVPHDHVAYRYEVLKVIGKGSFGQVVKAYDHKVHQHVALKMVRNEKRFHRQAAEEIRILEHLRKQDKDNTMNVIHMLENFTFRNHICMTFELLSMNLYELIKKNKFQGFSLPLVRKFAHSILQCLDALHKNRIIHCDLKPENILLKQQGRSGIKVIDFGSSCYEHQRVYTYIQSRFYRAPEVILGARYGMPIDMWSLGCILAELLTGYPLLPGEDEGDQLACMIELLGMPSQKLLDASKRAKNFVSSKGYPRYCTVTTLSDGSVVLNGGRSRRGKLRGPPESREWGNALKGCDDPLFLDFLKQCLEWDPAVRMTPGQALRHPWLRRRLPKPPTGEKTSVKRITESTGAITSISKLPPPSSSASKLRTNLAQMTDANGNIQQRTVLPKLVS

[7] = biological target: T1, Dual specificity tyrosine-phosphorylation-regulated kinase 2 (Homo sapiens); details: at 1 µM
[8] = biological target: Glycogen synthase kinase-3 alpha (Homo sapiens) (UniProt P49840); details: at 0.1 µM
[9] = biological target: Glycogen synthase kinase-3 alpha (Homo sapiens) (UniProt P49840); details: at 1 µM
[10] = biological target: Glycogen synthase kinase-3 beta (Homo sapiens) (UniProt P49841); details: at 0.1 µM
[11] = biological target: Glycogen synthase kinase-3 beta (Homo sapiens) (UniProt P49841); details: at 1 µM
[12] = biological target: Homeodomain-interacting protein kinase 1 (Homo sapiens) (UniProt Q86Z02); details: at 0.1 µM
[13] = biological target: Homeodomain-interacting protein kinase 1 (Homo sapiens) (UniProt Q86Z02); details: at 1 µM
[14] = biological target: T2, Homeodomain-interacting protein kinase 4 (Homo sapiens) (UniProt Q8NE63); details: at 0.1 µM
T2 sequence (whole entry): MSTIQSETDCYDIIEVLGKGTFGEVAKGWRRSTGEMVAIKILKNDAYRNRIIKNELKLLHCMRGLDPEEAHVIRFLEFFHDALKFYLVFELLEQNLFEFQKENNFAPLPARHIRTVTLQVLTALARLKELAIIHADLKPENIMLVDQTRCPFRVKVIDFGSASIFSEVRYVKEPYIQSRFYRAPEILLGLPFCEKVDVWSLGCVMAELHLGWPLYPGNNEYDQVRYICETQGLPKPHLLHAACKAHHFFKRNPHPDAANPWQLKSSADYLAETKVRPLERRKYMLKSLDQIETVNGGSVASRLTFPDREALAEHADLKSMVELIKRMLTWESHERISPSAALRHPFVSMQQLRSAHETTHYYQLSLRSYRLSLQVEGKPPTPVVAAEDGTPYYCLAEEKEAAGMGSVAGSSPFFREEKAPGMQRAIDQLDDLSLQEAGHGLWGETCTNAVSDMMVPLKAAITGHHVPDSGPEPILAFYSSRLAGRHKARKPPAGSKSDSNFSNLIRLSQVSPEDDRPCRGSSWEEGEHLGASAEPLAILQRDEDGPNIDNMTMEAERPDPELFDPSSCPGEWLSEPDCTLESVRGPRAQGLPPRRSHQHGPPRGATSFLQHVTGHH

[15] = biological target: T2, Homeodomain-interacting protein kinase 4 (Homo sapiens); details: at 1 µM
[16] = biological target: Mitogen-activated protein kinase 9 (Homo sapiens) (UniProt P45984); details: at 0.1 µM
[17] = biological target: Mitogen-activated protein kinase 9 (Homo sapiens) (UniProt P45984); details: at 1 µM
[18] = biological target: Mitogen-activated protein kinase 1 (Homo sapiens) (UniProt P28482); details: at 0.1 µM
[19] = biological target: Mitogen-activated protein kinase 1 (Homo sapiens) (UniProt P28482); details: at 1 µM
[20] = biological target: Mitogen-activated protein kinase 3 (Homo sapiens) (UniProt P27361); details: at 0.1 µM;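 also: each value is a mean inhibition figure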
Chain of Mitogen-activated protein kinase 3 (Homo sapiens) (P27361 whole entry): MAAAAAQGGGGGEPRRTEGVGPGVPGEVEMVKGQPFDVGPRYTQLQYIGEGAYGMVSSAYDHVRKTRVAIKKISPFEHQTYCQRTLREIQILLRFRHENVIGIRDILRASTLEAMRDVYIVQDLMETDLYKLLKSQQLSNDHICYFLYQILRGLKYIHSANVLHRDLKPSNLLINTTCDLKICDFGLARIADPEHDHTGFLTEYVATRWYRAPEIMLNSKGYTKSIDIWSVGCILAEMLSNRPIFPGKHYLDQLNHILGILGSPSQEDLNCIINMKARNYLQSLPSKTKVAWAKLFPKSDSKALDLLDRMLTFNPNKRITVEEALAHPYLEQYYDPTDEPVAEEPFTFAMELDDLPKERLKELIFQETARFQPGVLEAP

Chain of Mitogen-activated protein kinase 1 (Homo sapiens) (P28482 whole entry): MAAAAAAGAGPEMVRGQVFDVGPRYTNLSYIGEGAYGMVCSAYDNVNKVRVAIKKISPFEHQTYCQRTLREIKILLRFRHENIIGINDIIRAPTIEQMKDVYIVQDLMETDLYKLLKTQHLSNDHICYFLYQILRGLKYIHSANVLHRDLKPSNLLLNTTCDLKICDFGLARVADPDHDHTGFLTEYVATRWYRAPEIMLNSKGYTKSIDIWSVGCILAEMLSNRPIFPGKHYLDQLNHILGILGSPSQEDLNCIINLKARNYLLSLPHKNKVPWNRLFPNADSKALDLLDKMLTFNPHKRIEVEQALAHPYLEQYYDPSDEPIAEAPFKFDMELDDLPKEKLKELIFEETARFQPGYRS
Chain of Mitogen-activated protein kinase 9 (Homo sapiens) (P45984 whole entry, looked up): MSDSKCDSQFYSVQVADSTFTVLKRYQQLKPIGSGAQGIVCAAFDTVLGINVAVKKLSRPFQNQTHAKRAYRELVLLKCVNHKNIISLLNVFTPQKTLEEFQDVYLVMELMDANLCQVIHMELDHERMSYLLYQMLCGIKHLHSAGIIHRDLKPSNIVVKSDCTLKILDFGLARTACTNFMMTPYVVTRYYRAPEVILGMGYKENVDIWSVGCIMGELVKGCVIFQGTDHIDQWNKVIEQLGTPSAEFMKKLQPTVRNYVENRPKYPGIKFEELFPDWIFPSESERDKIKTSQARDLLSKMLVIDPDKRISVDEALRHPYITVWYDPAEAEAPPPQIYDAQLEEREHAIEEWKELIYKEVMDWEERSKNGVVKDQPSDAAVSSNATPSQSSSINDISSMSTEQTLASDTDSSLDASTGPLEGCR
Chain of Homeodomain-interacting protein kinase 1 (Homo sapiens) (Q86Z02 whole entry, looked up): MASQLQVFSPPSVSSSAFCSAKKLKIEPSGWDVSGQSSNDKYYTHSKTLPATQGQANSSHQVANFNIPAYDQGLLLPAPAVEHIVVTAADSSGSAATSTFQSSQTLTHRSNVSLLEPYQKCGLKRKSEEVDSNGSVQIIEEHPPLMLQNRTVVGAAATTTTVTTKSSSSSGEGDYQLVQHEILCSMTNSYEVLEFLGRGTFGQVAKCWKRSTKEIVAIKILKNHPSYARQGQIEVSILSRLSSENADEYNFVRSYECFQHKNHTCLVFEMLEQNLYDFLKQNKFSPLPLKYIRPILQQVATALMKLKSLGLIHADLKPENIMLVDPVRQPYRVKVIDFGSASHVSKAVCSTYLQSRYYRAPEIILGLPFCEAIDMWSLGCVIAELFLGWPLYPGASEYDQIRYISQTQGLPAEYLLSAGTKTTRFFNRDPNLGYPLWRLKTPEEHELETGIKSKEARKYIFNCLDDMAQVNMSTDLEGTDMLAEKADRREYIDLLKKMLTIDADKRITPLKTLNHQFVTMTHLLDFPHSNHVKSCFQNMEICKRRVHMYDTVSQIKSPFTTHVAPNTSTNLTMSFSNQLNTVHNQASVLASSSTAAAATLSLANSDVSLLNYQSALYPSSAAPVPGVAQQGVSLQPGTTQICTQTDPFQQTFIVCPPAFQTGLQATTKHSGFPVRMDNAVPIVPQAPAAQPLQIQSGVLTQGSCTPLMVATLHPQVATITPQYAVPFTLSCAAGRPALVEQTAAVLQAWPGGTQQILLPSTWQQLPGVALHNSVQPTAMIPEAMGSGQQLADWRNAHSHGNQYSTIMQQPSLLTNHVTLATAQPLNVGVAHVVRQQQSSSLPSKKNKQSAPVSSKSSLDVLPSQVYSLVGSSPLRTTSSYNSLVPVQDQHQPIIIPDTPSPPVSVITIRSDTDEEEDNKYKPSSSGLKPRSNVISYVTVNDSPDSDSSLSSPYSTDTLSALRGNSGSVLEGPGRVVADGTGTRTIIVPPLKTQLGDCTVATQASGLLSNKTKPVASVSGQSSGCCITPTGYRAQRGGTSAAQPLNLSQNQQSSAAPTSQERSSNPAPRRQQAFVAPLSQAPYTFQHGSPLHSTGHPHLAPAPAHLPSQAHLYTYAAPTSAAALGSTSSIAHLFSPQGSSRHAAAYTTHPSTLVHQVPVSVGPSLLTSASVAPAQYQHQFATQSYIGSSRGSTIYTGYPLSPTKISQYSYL
Chain of Glycogen synthase kinase-3 alpha (Homo sapiens) (P49840 2-483 limits assumed): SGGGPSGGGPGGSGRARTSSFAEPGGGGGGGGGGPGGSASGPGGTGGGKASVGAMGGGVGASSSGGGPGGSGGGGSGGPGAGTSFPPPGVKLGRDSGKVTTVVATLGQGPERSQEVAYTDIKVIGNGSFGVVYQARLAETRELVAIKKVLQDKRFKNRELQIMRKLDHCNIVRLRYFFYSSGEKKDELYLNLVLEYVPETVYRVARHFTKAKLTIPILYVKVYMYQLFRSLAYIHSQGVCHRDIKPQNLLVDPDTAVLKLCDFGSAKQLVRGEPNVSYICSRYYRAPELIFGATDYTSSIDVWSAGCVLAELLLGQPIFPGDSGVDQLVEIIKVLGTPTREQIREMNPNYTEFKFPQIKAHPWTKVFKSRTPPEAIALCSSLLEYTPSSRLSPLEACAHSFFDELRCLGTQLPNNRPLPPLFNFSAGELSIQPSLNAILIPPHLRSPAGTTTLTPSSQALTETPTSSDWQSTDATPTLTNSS
Chain of Dual specificity protein kinase CLK3 (Homo sapiens) (P49761 whole entry, looked up): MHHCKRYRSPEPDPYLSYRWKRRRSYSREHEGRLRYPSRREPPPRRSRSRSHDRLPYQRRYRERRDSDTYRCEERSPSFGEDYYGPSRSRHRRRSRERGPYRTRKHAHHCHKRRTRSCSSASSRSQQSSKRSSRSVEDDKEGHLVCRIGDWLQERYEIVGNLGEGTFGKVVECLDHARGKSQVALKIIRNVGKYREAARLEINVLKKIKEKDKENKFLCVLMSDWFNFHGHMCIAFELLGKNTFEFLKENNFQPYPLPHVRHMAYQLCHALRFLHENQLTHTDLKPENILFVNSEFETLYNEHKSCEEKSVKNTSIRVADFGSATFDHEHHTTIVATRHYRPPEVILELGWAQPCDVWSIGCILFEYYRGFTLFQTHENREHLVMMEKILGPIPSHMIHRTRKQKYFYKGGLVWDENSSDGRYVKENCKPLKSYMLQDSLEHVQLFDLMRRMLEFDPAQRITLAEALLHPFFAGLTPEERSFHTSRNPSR
Chain of Glycogen synthase kinase-3 beta (Homo sapiens) (P49841 whole entry, looked up): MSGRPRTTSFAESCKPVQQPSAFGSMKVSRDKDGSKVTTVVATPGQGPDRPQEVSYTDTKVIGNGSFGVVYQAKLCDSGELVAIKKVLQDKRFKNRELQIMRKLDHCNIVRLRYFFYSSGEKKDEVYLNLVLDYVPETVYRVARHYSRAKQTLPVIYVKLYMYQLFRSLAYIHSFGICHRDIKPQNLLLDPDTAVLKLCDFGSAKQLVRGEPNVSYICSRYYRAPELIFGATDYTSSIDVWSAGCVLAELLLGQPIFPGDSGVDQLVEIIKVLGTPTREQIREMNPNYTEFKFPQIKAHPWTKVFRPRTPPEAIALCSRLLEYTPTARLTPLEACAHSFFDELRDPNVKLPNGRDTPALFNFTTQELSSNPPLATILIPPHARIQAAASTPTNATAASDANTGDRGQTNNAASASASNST
Chain of Dual specificity tyrosine-phosphorylation-regulated kinase 1B (Homo sapiens) (Q9Y463 whole entry, looked up): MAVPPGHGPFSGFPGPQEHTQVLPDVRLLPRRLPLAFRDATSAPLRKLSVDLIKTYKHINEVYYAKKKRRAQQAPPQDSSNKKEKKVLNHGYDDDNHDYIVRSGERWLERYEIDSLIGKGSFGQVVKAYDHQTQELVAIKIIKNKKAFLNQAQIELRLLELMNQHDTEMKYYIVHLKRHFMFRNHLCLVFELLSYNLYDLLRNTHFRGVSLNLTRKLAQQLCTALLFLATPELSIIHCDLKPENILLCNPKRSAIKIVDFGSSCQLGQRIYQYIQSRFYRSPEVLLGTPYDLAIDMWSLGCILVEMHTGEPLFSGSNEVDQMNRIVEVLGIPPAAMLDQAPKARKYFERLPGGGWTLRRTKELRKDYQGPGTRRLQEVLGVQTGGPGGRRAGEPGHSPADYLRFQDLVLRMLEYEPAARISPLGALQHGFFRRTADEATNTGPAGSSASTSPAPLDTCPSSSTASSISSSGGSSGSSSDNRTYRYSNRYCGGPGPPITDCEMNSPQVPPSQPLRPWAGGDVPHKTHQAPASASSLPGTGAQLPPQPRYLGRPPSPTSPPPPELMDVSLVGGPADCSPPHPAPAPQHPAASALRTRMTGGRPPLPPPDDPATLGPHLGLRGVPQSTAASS

SMILES | inhibition [1] [%] | inhibition [2] [%] | inhibition [3] [%] | inhibition [4] [%] | inhibition [5] [%] | inhibition [6] [%] | inhibition [7] [%] | inhibition [8] [%] | inhibition [9] [%] | inhibition [10] [%] | inhibition [11] [%] | inhibition [12] [%] | inhibition [13] [%] | inhibition [14] [%] | inhibition [15] [%] | inhibition [16] [%] | inhibition [17] [%] | inhibition [18] [%] | inhibition [19] [%] | inhibition [20] [%]
Nc1nccc(C#Cc2cncnc2Nc2ccc(OCc3cccc(F)c3)c(Cl)c2)n1 | 3.1 | 3.44 | 10.8 | 1.71 | 4.87 | 3.08 | 4.89 | 4.01 | 14.3 | 2.94 | 10.5 | -0.05 | 6.94 | 4.23 | 8.43 | 3.97 | 4.23 | 3.54 | 4.87 | 1.83
COc1cccc(-n2ncc3c(N/N=C/c4ccc(C)cc4)ncnc32)c1 | 1.46 | 5.94 | 16.5 | 3.97 | 11.3 | 5.76 | 13.6 | 19.4 | 55.6 | 13.1 | 47 | 1.58 | 13.3 | 3.16 | 11.4 | 8.36 | 11.6 | 6.17 | 7.67 | 4.71
COc1cc(Nc2nccc(-c3cnn4ncccc34)n2)cc(OC)c1 | 77.3 | 85 | 91.2 | 87.4 | 92.4 | 5.46 | 30.2 | 49.7 | 86.8 | 60.2 | 89.9 | 86.8 | 93.7 | 30.6 | 76.3 | 10.4 | 48.1 | 2.31 | 19.7 | 2.46
COc1ccc2ncnc(Nc3ccc(OCc4ccccc4)cc3)c2c1 | 1.64 | 1.05 | 3.73 | -0.87 | 1.35 | 1.27 | 2.65 | 1.55 | 4.44 | 1.06 | 0.7 | 0.26 | 3.41 | 0.67 | 1.18 | 3.85 | 2.97 | 2.37 | 2.37 | 4.06
NC(=O)c1cccc(Nc2nccc(Nc3cccc(F)c3)n2)c1 | 2.19 | 0.47 | 0.26 | 0.64 | -0.2 | 1.36 | 1.82 | 3.82 | 21 | 2.25 | 15.8 | -3.17 | 5.3 | 0.35 | 8.46 | 0.09 | 8.39 | 0.99 | 2.19 | -0.06
C[C@@H](Oc1cc(-n2cnc3ccc(OCC4CCN(C)CC4)cc32)sc1C(N)=O)c1ccccc1C(F)(F)F | 3.73 | -2.42 | 2.47 | 0.26 | 2.2 | -2.57 | -2.94 | -0.56 | 2.65 | -0.31 | 2.74 | -3.51 | 9.66 | 4.86 | 32.3 | -0.81 | -1.11 | 0.24 | 0.02 | -1.53
CS(=O)(=O)CCNCc1nc(-c2ccc3ncnc(Nc4ccc(OCc5cccc(C(F)(F)F)c5)cc4)c3c2)cs1 | -1.22 | -1.28 | -1.8 | 0.58 | 2.3 | 1.36 | 1.03 | 6.47 | 4.93 | 5.25 | 4.85 | -1.73 | 0.09 | -0.35 | 0.46 | 2.97 | 6.45 | 1.69 | 1.79 | 2.89
Cc1cc(-c2ccccn2)cc(C)c1/C=C/c1cncc(-c2nn[nH]n2)c1 | 0.95 | 2.5 | 1.98 | 2.58 | 4.24 | 3.69 | 4.85 | 5.73 | 12.5 | 5.72 | 13.7 | 1.03 | 5.14 | 1.94 | 7.19 | 5.13 | 9.24 | 4.92 | 7.24 | 5.71
